Laboratory results taken from PubChem BioAssay.
The source made the active and inactive calls.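 Rule for the calls, unless noted: active = z-score of at least 1.8 in each of two replicates, scored against plate mean and spread of sample wells; inactive = the rest.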

Experiments:
[1] = viability loss with induced miR-34 in A549 – imaging, A549 dox-inducible miR-34, nuclei and caspase counts, primary screen (AID 1347080;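 active = compounds whose cell count with miR-34 switched on is under 0.7 times the count with it off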; note: test concentration not given here); conditions: A549 miR-34 inducible, Hoechst nuclei count, 48 h
[2] = MELAS cybrid and Rieske KO viability enhancers – cell-based, MELAS cybrids, Rieske KO mouse fibroblasts, CellTiter-Glo, primary screen (AID 1508586;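 active = mean z-score across replicates of 1.96 or higher in either the MELAS or the Rieske mutant cell line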;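 note: test concentration not given here; z relative to plate mean and SD of compound and empty wells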); conditions: low glucose
[3] = galactose survival enhancers in mitochondrial complex I cybrids – cell-based, galactose medium, ATP luminescence, primary screen (AID 1645843); conditions: complex I mutant cybrid cells, 72 h, stronger effect = higher value;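 note: positive z means more ATP and so rescue of galactose-driven cybrid death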

In the case of O=C1CCNC(=O)N1, the fold change ([1]; stronger effect = lower value, cell number ratio, induced over uninduced) is reported as 0.882 (inactive), the fold change ([1]; measured here: relative caspase fold change +Dox/-Dox) is reported as 0.303 and the cell count ([1]; measured here: total cells with miR-34 induction, stronger effect = lower value) is reported as 8710. The cell count ([1]; measured here: total cells without miR-34 induction) was 9870, the z-score ([2]; MELAS cybrid survival, CellTiter-Glo 48 h, stronger effect = higher value) was 0.298 (inactive) and the z-score ([2]; Rieske KO mouse fibroblast survival, CellTiter-Glo 72 h) was 0.144. The z-score [3] was 0.585 (inactive).
